Among the data in PubChem BioAssay (NCI) are growth inhibition values, retold here.

The panel holds about 79,000 compounds, 15% with a hit somewhere; the sample as a whole holds those more often. Values without a mark were called inactive. Rule as the data show it: active = growth inhibition above about 70%; inactive = the rest.

The nature of the first assay: NCI Yeast Anticancer Drug Screen. Data for the rad50 strain (AID 155).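 Also: 0% = growth of vehicle-only cultures of the same strain.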 The note with it: S. cerevisiae rad50 strain growth inhibition; at 50.0 µM; active compounds read high. The method, boiled down:
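Vehicle-treated cultures provide the reference for the growth inhibition reported for compound-exposed, repair-deficient yeast.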
In the case of `CC(=O)c1c(P(=O)(OC(C)C)OC(C)C)nn(-c2ccc([N+](=O)[O-])cc2)c1C`, the growth inhibition was 59.1%.

As for `COc1ccc(C2(C)OCCCC2([NH-])C[NH-])cc1.[Cl][Pt+2][Cl]` (stereo not given), the growth inhibition is 10.9%.

Regarding `O=C1C2CCCCC2C(=O)N1O` (stereo not given), the growth inhibition was 60.1%.

For `c1ccc2c3c(ccc2c1)CCC3`, the growth inhibition was -20.9%.

As to `Cc1cccc(OS(=O)(=O)c2ccccc2)c1`, the growth inhibition was 34.6%.

For the molecule `O=C1OCC(CN2CCC(n3c(=O)[nH]c4ccccc43)CC2)=C1c1ccccc1`, the growth inhibition was -12.2%.

In the case of `O=C(O)/C=C\c1ccc(OC(=O)c2ccccc2)cc1`, the growth inhibition was -1.1%.

Regarding `C=CCC1=C(C)C[C@@H]2CCC(=O)C=C12`, the growth inhibition was 9.05%.

Regarding `O=c1c2cc3c(cc2[nH]c2ncccc12)OCO3`, the growth inhibition is -12.8%.

With `NC(CCCC(N)C(=O)c1ccccc1)C(=O)c1ccccc1` (stereo not given), the growth inhibition is -13.7%.

For `CC(=O)NC1=C(C)C(=O)c2c(nc3n2CCC3OC(=O)c2ccccc2)C1=N` (stereo not given), the growth inhibition is 15%.

On to `COC(=O)C1(C(=O)OC)OC(c2ccc(OC)cc2)[C@H]2C(=O)N(C)C(=O)[C@H]21` (stereo not given in full), for which the growth inhibition was 2.75%.

For the molecule `CCOC(=O)c1ccc(N=Cc2cccs2)cc1`, the growth inhibition was -1.9%.

Regarding `CSc1nc(NN)c([N+](=O)[O-])c(SC)n1`, the growth inhibition was -7.55%.

With `COC(=O)c1ccc(OCc2ccc3nc(OC)c(OC)nc3c2)cc1`, the growth inhibition was -32.1%.

Regarding `O=S(=O)(CCl)Nc1ccncc1`, the growth inhibition was -16.6%.

On to `CCOC(=O)c1ccc(NC(=O)Oc2ccc(SC)cc2)cc1`, for which the growth inhibition is 8.2%.

As for `CC(=O)Nc1ccc2c(=O)cc[nH]c2n1`, the growth inhibition was 13.7%.

Consider `C=C(Cl)C(C)(Cl)CCC(Cl)C(C)(C)Cl` (stereo not given), for which the growth inhibition is 21.9%.

Turning to `COC(=O)c1[nH]c(=O)[nH]c(=S)c1N`, the growth inhibition is 7.75%.

Consider `CCC/C=N/NC(=O)CCCCCCCCCCCCCCCCC`, for which the growth inhibition was 7.35%.

Regarding `O=[N+]([O-])c1ccccc1-c1ccccc1CO`, the growth inhibition was -22%.

For the molecule `CC[Si](C)(C)COC(N)=O`, the growth inhibition is -23.2%.

Take `CCCCCCCCCCC(CCCCCCCCCC)C1CCCC1`: the growth inhibition is -12.3%.

Take `C[N+](C)(C)Cc1ccc2ccccc2c1CC(O)(c1ccccc1)c1ccccc1`: the growth inhibition is 16.6%.

Take `CC/C=C/CC(=O)NCc1ccc(O)c(OC)c1`: the growth inhibition is 5.45%.

Consider `COc1ccc(S(=O)(=O)N/N=C\c2cc(I)cc(I)c2O)cc1`, for which the growth inhibition was 27.9%.

Turning to `CCC(=C(c1ccc(OCc2ccccc2)cc1)c1ccc(OCc2ccccc2)cc1)c1ccc(OC)cc1`, the growth inhibition is 14.7%.

Turning to `O=C1/C(=N\N(C(=O)c2ccccc2)c2ccccc2)c2cccc3cccc1c23`, the growth inhibition was 11.8%.

As to `CC(=O)Nc1ccc2oc(=O)[nH]c(=O)c2c1`, the growth inhibition is 10.8%.

Consider `[Cl][Pt+2][Cl].[NH-]CC(O)c1ccc2oc3ccccc3c2c1.[NH-]CC(O)c1ccc2oc3ccccc3c2c1` (stereo not given), for which the growth inhibition was -23.3%.

In the case of `Cc1cc(N(CCCOS(C)(=O)=O)CCCOS(C)(=O)=O)ccc1C=Nc1cc(Cl)c(O)c(Cl)c1`, the growth inhibition was 31.7%.

As to `CCOCCOC(=O)c1ccc(C(N)=NC)cc1`, the growth inhibition is 12.6%.

Regarding `Cn1c(=O)c2c3ccccc3c(C(=O)c3ccccc3)n2c2ccccc21`, the growth inhibition is 38.4%.

On to `Nc1nc(Cl)cc(Oc2ccc(Cl)cc2)n1`, for which the growth inhibition was 9.65%.

Take `CCCNC(=O)c1cccc(-c2cccc(C(=O)NCCC)c2)c1`: the growth inhibition was 30.1%.

Consider `O=C(NC1CCCCC1)/C(=C\c1ccc(/C=C(/NC(=O)c2ccccc2)C(=O)NC2CCCCC2)cc1)NC(=O)c1ccccc1`, for which the growth inhibition was -9.95%.

On to `CC(=O)OCC1COC(C2CC=CCC2C)O1` (stereo not given), for which the growth inhibition is -1.9%.

Take `CC(C)(C)Nc1ccc([N+](=O)[O-])cc1[N+](=O)[O-]`: the growth inhibition was 26.4%.

As for `CNc1ccc(OC)cc1`, the growth inhibition was -4.9%.

A further assay in a line: NCI Yeast Anticancer Drug Screen. Data for the mec2-1 strain (AID 157). The settings on record: S. cerevisiae mec2-1 strain, at 50.0 µM, active compounds read high. A digest of the protocol: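 Compounds were applied to mec2-1 yeast cells. Their growth was then compared with that of vehicle-treated cultures to give growth inhibition.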
In the case of `CC(=O)c1c(P(=O)(OC(C)C)OC(C)C)nn(-c2ccc([N+](=O)[O-])cc2)c1C`, the growth inhibition is 20.1%.

For `COc1ccc(C2(C)OCCCC2([NH-])C[NH-])cc1.[Cl][Pt+2][Cl]` (stereo not given), the growth inhibition is -3.15%.

`O=C1C2CCCCC2C(=O)N1O` (stereo not given): the growth inhibition is -1.5%.

`c1ccc2c3c(ccc2c1)CCC3`: the growth inhibition is -42.9%.

Take `Cc1cccc(OS(=O)(=O)c2ccccc2)c1`: the growth inhibition is 16.2%.

Take `O=C1OCC(CN2CCC(n3c(=O)[nH]c4ccccc43)CC2)=C1c1ccccc1`: the growth inhibition is -4.65%.

Take `O=C(O)/C=C\c1ccc(OC(=O)c2ccccc2)cc1`: the growth inhibition was -12.6%.

For the molecule `C=CCC1=C(C)C[C@@H]2CCC(=O)C=C12`, the growth inhibition is -24.9%.

As for `O=c1c2cc3c(cc2[nH]c2ncccc12)OCO3`, the growth inhibition was 0.65%.

In the case of `NC(CCCC(N)C(=O)c1ccccc1)C(=O)c1ccccc1` (stereo not given), the growth inhibition was 2.35%.

With `CC(=O)NC1=C(C)C(=O)c2c(nc3n2CCC3OC(=O)c2ccccc2)C1=N` (stereo not given), the growth inhibition was -8.3%.

In the case of `COC(=O)C1(C(=O)OC)OC(c2ccc(OC)cc2)[C@H]2C(=O)N(C)C(=O)[C@H]21` (stereo not given in full), the growth inhibition was -6%.

With `CCOC(=O)c1ccc(N=Cc2cccs2)cc1`, the growth inhibition is 28.4%.

Consider `CSc1nc(NN)c([N+](=O)[O-])c(SC)n1`, for which the growth inhibition is -0.7%.

For `COC(=O)c1ccc(OCc2ccc3nc(OC)c(OC)nc3c2)cc1`, the growth inhibition is -30.4%.

As for `O=S(=O)(CCl)Nc1ccncc1`, the growth inhibition is -9.6%.

Regarding `CCOC(=O)c1ccc(NC(=O)Oc2ccc(SC)cc2)cc1`, the growth inhibition is -5.25%.

In the case of `CC(=O)Nc1ccc2c(=O)cc[nH]c2n1`, the growth inhibition was 2.9%.

Take `C=C(Cl)C(C)(Cl)CCC(Cl)C(C)(C)Cl` (stereo not given): the growth inhibition was 16.4%.

On to `COC(=O)c1[nH]c(=O)[nH]c(=S)c1N`, for which the growth inhibition is 21%.

In the case of `CCC/C=N/NC(=O)CCCCCCCCCCCCCCCCC`, the growth inhibition is 7.95%.

Regarding `O=[N+]([O-])c1ccccc1-c1ccccc1CO`, the growth inhibition was -19.2%.

`CC[Si](C)(C)COC(N)=O`: the growth inhibition was 8.1%.

`CCCCCCCCCCC(CCCCCCCCCC)C1CCCC1`: the growth inhibition is 16.1%.

Regarding `C[N+](C)(C)Cc1ccc2ccccc2c1CC(O)(c1ccccc1)c1ccccc1`, the growth inhibition was -0.6%.

Take `CC/C=C/CC(=O)NCc1ccc(O)c(OC)c1`: the growth inhibition was -1.15%.

As for `COc1ccc(S(=O)(=O)N/N=C\c2cc(I)cc(I)c2O)cc1`, the growth inhibition is 7.9%.

On to `CCC(=C(c1ccc(OCc2ccccc2)cc1)c1ccc(OCc2ccccc2)cc1)c1ccc(OC)cc1`, for which the growth inhibition was -24.2%.

Consider `O=C1/C(=N\N(C(=O)c2ccccc2)c2ccccc2)c2cccc3cccc1c23`, for which the growth inhibition is 49%.

On to `CC(=O)Nc1ccc2oc(=O)[nH]c(=O)c2c1`, for which the growth inhibition is -15.1%.

Consider `[Cl][Pt+2][Cl].[NH-]CC(O)c1ccc2oc3ccccc3c2c1.[NH-]CC(O)c1ccc2oc3ccccc3c2c1` (stereo not given), for which the growth inhibition was -11.2%.

For the molecule `Cc1cc(N(CCCOS(C)(=O)=O)CCCOS(C)(=O)=O)ccc1C=Nc1cc(Cl)c(O)c(Cl)c1`, the growth inhibition was 21.4%.

As to `CCOCCOC(=O)c1ccc(C(N)=NC)cc1`, the growth inhibition was -1.2%.

Turning to `Cn1c(=O)c2c3ccccc3c(C(=O)c3ccccc3)n2c2ccccc21`, the growth inhibition is 4.1%.

Regarding `Nc1nc(Cl)cc(Oc2ccc(Cl)cc2)n1`, the growth inhibition is -17.6%.

As to `CCCNC(=O)c1cccc(-c2cccc(C(=O)NCCC)c2)c1`, the growth inhibition was -10.3%.

Take `O=C(NC1CCCCC1)/C(=C\c1ccc(/C=C(/NC(=O)c2ccccc2)C(=O)NC2CCCCC2)cc1)NC(=O)c1ccccc1`: the growth inhibition is -26.9%.

Regarding `CC(=O)OCC1COC(C2CC=CCC2C)O1` (stereo not given), the growth inhibition is -8.9%.

Regarding `CC(C)(C)Nc1ccc([N+](=O)[O-])cc1[N+](=O)[O-]`, the growth inhibition is -21.9%.

For `CNc1ccc(OC)cc1`, the growth inhibition is -0.9%.
